TWEAK Fn14 block – TWEAK-Fn14 signaling inhibition; AID 1159606; TWEAK-stimulated Fn14 reporter cells, luciferase luminescence, 8 h; inhibition, % at 10 µM; 360,000 tested, 2% active; in the data active = inhibition above about 50%
EWS-Fli inh – EWS/Fli transcriptional activity inhibition; A673 NR0B1-luciferase reporter, viability-normalised; inhibition, % at 12.6 µM; 350,000 tested, 0.67% active;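 active = mean inhibition of at least 50% after viability correction, with every replicate also passing that limit; inconclusive = mean reaches 50% but only one of two replicates passes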;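 note: firefly luciferase signal divided by Alamar Blue viability fluorescence both relative to DMSO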
TROY signal inh – blocks TROY-dependent signaling in reporter cells | Q293 LMP1-TROYcd NF-kB luciferase reporter, 4 h | inhibition, % at 10 µM | 360,000 tested, 0.98% active | AID 1347056;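 active = compounds whose plate-normalised and pattern-corrected inhibition of the luciferase reporter signal at the single screening dose is 50% or more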
LGR2 inh – blocks bursicon-induced cAMP signaling via Drosophila LGR2. HEK293 LGR2, CRE-luciferase, bursicon-stimulated, 4 h. inhibition, % at 9.99 µM. 380,000 tested, 0.35% active;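 active = drop in luminescence signal, shown as inhibition above about 50% in the replicate tests, limit read from the data, passing the limit was not always enough; inconclusive = probably only some replicates passing the limit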;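 note: agonist challenge used bursicon conditioned medium at about half maximal strength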
PAX8 reporter – PAX8 transcriptional activity inhibition; RMG-I TPO-luciferase reporter, SteadyGlo, 24 h; inhibition, % at 12.6 µM; 360,000 tested, 1.2% active; AID 652154;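 active = mean replicate inhibition at least 60% with every replicate also reaching 60%; inconclusive = only one of the two criteria is met; inactive = mean below 60% and not all replicates reaching 60%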;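 note: luciferase light reporting Pax8 driven TPO promoter activity; plate controls were median of neutral control wells for no effect and mitoxantrone controls for full effect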
LMP1 NFkB inh – inhibitors of Epstein-Barr LMP1-induced NF-kappaB reporter; LMP1-induced NF-kappaB luciferase reporter cells, luminescence; inhibition, % at 12.5 µM; 350,000 tested, 0.69% active; AID 504558; in the data active = inhibition above about 41%; inconclusive = no clear call, values can overlap the other calls;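 note: 0% = neutral control wells and 100% = reference inhibitor control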
An asterisk follows results filed as active; ? = inconclusive; nt = not tested or not shown. Rows were chosen to be rich in hits. Some 3.2% of all compounds tested hit in one or more screens of this group.

SMILES	TWEAK Fn14 block	EWS-Fli inh	TROY signal inh	LGR2 inh	PAX8 reporter	LMP1 NFkB inh
COc1ccccc1C(=O)Nc1nc(-c2ccc(S(=O)(=O)N3CCOCC3)cc2)cs1	107*	nt	65*	nt	nt	29
Cn1ncc2c(Nc3cccc(Cl)c3)nc(Nc3cccc(Cl)c3)nc21	60*	9	21	-1	-3	-4
COc1ccc(CC2=CC(=O)c3ccccc3C2=O)cc1	29	69*	1	-8	18	7
CCN(CC)S(=O)(=O)c1ccc(N2CCc3ccccc3C2)nc1	29	nt	10	-19	3	-9
Cc1cc2nc(-c3ccc(SCc4ccccc4C#N)nc3)[nH]c2cc1C	58*	-84	64*	-31	nt	-8
Nc1nc2ccccc2n1/N=C/c1ccc(-c2ccccc2)o1	53*	nt	-23	nt	-73	-25
O=C(C1CC1)N1CCCCN2[C@H](CO)[C@@H](c3ccc(C#CC4CC4)cc3)[C@@H]2C1	nt	-9	nt	nt	-14	nt
COc1ccc(C(=O)O/N=C(\C)c2ccccc2)cc1	-7	nt	69*	nt	nt	-12
Cc1cccc(OCC(=O)Nc2ccc3c(c2)nc(CCN2CCCCC2)n3C)c1	1	4	-29	2	28	27
CC(C)C#Cc1cnc2c(c1)C(=O)N([C@@H](C)CO)C[C@@H](C)[C@@H](CN(C)C(=O)c1cccnc1)O2	nt	-1	nt	4	-7	nt
Cc1sc2nc3ccc(NCc4ccco4)nn3c(=O)c2c1C	91*	nt	3	nt	nt	-25
C[C@H](O)C#Cc1ccc2c(c1)O[C@H](CN(C)C(=O)CN(C)C)[C@@H](C)CN([C@@H](C)CO)S2(=O)=O	nt	-4	nt	-11	nt	nt
CC(C)CC#Cc1ccc2c(c1)O[C@@H](CN(C)Cc1ccc3c(c1)OCO3)[C@@H](C)CN([C@@H](C)CO)S2(=O)=O	nt	58*	nt	-16	nt	nt
CN(C)P(=O)(Nc1cccc2ccccc12)Nc1cccc2ccccc12	76*	13	48	11	39	3
O=C(Nc1ccccc1)N1CCCc2ccccc21	8	nt	-1	nt	nt	1
CCOC(=O)c1sc(NC(=O)c2ccc(CC)s2)nc1C	19	nt	-51	nt	24	-46
O=S1(=O)CC(c2ccccc2)=NN=C(c2ccccc2)C1	89*	39	38	-79	-235	21
C[C@H](CO)N1C[C@H](C)[C@@H](CN(C)C(=O)c2ccccc2F)Oc2ncc(Br)cc2C1=O	nt	4	nt	-8	nt	nt
COc1ccc(-c2nsc3c(N4CCCCC4C)ncnc23)cc1 (configuration not stated)	98*	83*	91*	95*	?	73*
COc1ccc(NC(=O)Nc2ccc3c(c2)C(=O)N([C@@H](C)CO)C[C@@H](C)[C@H](CN(C)Cc2ccc(C(F)(F)F)cc2)OCCCC[C@@H](C)O3)cc1	nt	0	nt	5	64*	nt
CCOC(=O)c1c(-c2ccccc2)csc1NC(=O)CSc1nnc(C)s1	79*	nt	38	-19	2	22
COc1ccc(C)cc1NC(=O)c1ccccc1NS(=O)(=O)c1ccc(Cl)s1	69*	15	58*	19	34	-13
NC1=NC[C@H](c2ccccc2)N1CCc1cc(C(F)(F)F)cc(C(F)(F)F)c1	12	61*	-14	16	-6	-9
Cc1ccc(C)c(-n2nnnc2Sc2nnnn2-c2ccccc2)c1	101*	nt	53*	nt	?	13
COc1ccc(C)cc1S(=O)(=O)n1c([N+](=O)[O-])cnc1C	87*	4	15	0	10	4
SMILES	TWEAK Fn14 block	EWS-Fli inh	TROY signal inh	LGR2 inh	PAX8 reporter	LMP1 NFkB inh
O=c1cc(O)c2sc(Nc3ccc(F)c(Cl)c3)nc2[nH]1	-3	28	6	5	74*	-104
COc1ccc(CCNC(=O)c2nnn(-c3ccc4c(c3)OCCO4)c2N)cc1OC	97*	nt	87*	nt	nt	50*
Cc1cc(Oc2ccccc2)nc(-c2ccccc2)n1	-21	nt	-8	4	nt	-10
CC(C)(C)Nc1ncnc2c1cnn2-c1ccccc1	40	-50	51*	-4	-199	-24
Cn1cc(SCC(=O)NCc2ccc(F)cc2)c2ccccc21	26	-1	0	-7	-7	-14
O=C(COC(=O)CCN1C(=O)/C(=C\C=C\c2ccccc2)SC1=S)Nc1ccc(Br)cc1	21	40	21	-7	-15	13
Cc1c(P(=S)(c2ccccc2)c2ccccc2)[n+]2ccccc2n1C/C=C/c1ccccc1	30	21	36	32	101*	nt
COc1cccc(CN(C)C(=O)c2ccc(OCC(=O)Nc3cccc(C(F)(F)F)c3)c(OC)c2)c1	61*	38	40	9	45	28
CCOC(=O)c1ccc(CC(=O)c2ccc(O)cc2O)o1	14	nt	28	nt	nt	51*
N/C(=N\OC(=O)c1ccc(Cl)cc1)c1ccc(Cl)cc1	-6	nt	-51	nt	nt	-42
CCC(=O)Nc1cccc(C(=O)/C=C/c2ccccc2)c1	65*	nt	8	nt	nt	-8
COC(=O)C[C@H]1C[C@@H]2c3cc(NC(=O)C4CCOCC4)ccc3O[C@@H]2[C@@H](CO)O1	nt	-12	nt	10	4	nt
COc1ccc(-c2cnc3c(c2)C(=O)N([C@H](C)CO)C[C@H](C)[C@H](CN(C)S(=O)(=O)c2ccc(OC)cc2)O3)cc1	nt	-2	nt	10	nt	nt
COc1cc(/C=C/C(=O)c2ccc(C)c([N+](=O)[O-])c2)cc(OC)c1O	69*	-27	32	8	14	15
N#C[C@@H]1[C@@H](c2ccc(-c3cccc(F)c3)cc2)[C@H](CO)N1C(=O)NC1CCCC1	nt	8	nt	23	89*	nt
Cc1ccc(S(=O)(=O)N(C)C[C@H]2Oc3cc(C#Cc4ccncc4)ccc3S(=O)(=O)N([C@H](C)CO)C[C@@H]2C)cc1	nt	-3	nt	0	-40	nt
Cc1noc(C)c1NC(=O)Nc1ccc2c(c1)C(=O)N([C@@H](C)CO)C[C@H](C)[C@@H](CN(C)C(=O)NC1CCCCC1)OCCCC[C@H](C)O2	nt	-2	nt	22	10	nt
c1ccc(-c2ccc3ccccc3n2)cc1	-19	-108	-56	-10	nt	-31
Cc1[nH]c2c(ccc3cccnc32)c1C	-3	-40	-45	-13	-56	-4
O=C(Cc1ccccc1)N1CC[C@@H]2[C@H](CO)Nc3ccc(Br)cc3[C@@H]21	nt	-8	nt	-13	-2	nt
C/C(=N/Nc1ncc(Br)cn1)c1ccc(Br)cc1	-34	-28	-42	-9	-39	-1
CN(Cc1ccco1)c1ncnc2ccc(-c3ccc4c(ccn4C)c3)cc12	-4	67*	0	-2	16	19

Bioassay records from PubChem BioAssay.
